# “And” between values parts separate entries of the source, which are not always exact repeats. Identical values can stand only once. Inconclusive results are not listed. Values without a mark were called inactive. The source made the active and inactive calls. No rule for the calls is given here.
# Assay: dose response, V. cholerae BH1651, dry powder (AID 651847)
# Settings: V. cholerae BH1651 luxOD47E, luciferase light induction, 6 h; at 80 µM (top of the series) unless noted
row,SMILES,activation (light induction)
1,CC1(NC(=O)Cc2ccc(-c3ccccc3)cc2)COC1,0%
2,O=C(Cc1cccc(OC(F)(F)F)c1)NC1CCCC1,0%
3,CCn1nccc1NCc1ccc(N2CCCC2)cc1,12.5%
4,CCn1nnnc1NCc1ccccc1N1CCCC1,0%
5,CCC(C)NC(=O)Cc1ccc(-c2ccccc2)cc1 (stereo not given),0%
6,O=C(Cc1ccc(-c2ccccc2)cc1)NC1CCCCC1,-12.5%
7,O=C(Cc1ccc(-c2ccccc2)cc1)NC1CCC1,0%
8,CC(C)(C)OC(=O)N1CC(NC(=O)Cc2ccc(-c3ccccc3)cc2)C1,0%
9,CC(C)NC(=O)Cc1ccc(-c2ccccc2)cc1,25%
10,CCCn1nnnc1NCc1ccc(N2CCCC2)cc1,-25%
11,O=C(Cc1ccc(-c2ccccc2)cc1)NC1CC1,25% (active)
12,CCC(CC)NC(=O)Cc1ccc(-c2ccccc2)cc1,-16.7%
13,O=C(Cc1ccccc1F)NC1CCCC1,-12.5%
14,CCn1nccc1/N=C/c1ccc(N2CCCC2)cc1,0%
15,CCCn1nnnc1NCc1ccccc1Cl,25%
16,CCn1nnnc1NCc1cccc(OC)c1,-25%
17,CCn1nnc(NCc2ccc(C)cc2)n1,16.7%
18,Cc1ccc(Cn2nnnc2NCc2ccc(N3CCCC3)cc2)cc1,-12.5%
19,CCn1nnnc1NCc1ccc(N2CCCCC2)cc1,0% [at 28.5 µM]
20,Cn1nnnc1NCc1ccc(N2CCCC2)cc1,-25%

row,SMILES,activation (light induction)
1,c1ccc(Cn2nnc(NCc3ccc(N4CCCC4)cc3)n2)cc1,-50%
2,CCCn1nnnc1NCc1ccc(C(C)C)cc1,50%
3,c1ccc(Cn2nnnc2NCc2ccc(N3CCCC3)cc2)cc1,0%
4,Cc1ccccc1CC(=O)NC1CCCC1,12.5%
5,c1ccc(-n2nnnc2NCc2ccc(N3CCCC3)cc2)cc1,37.5%
6,CCn1nnnc1CCc1ccc(N2CCCC2)cc1,-12.5%
7,CCn1nnc(CCc2ccc(N3CCCC3)cc2)n1,-25%
8,CS(=O)(=O)c1ccc(CC(=O)NC2CCCC2)cc1,-25%
9,CC(C)c1ccc(CNc2nnnn2C)cc1,37.5%
10,CCn1nnnc1NCc1ccc(N2CCCC2)cc1,-12.5%
11,COc1ccc(CC(=O)NC2CCCC2)cc1,12.5%
12,O=C(Cc1cccc(F)c1)NC1CCCC1,0%
13,O=C(Cc1ccccc1C(F)(F)F)NC1CCCC1,0%
14,O=C(Cc1ccc(-c2ccccc2)cc1)NC1CCCC1,0%
15,CCc1ccccc1NCc1ccc(N2CCCC2)cc1,-16.7%
16,CCn1nnnc1NCc1ccc(C(C)C)cc1,-4.17% and 0%
17,CCCCn1nnnc1NCc1ccc(N2CCCC2)cc1,-25%
18,O=C(NCc1ccc(-c2ccccc2)cc1)C1CCCC1,12.5%
19,CCn1nnnc1NCc1cccc(N2CCCC2)c1,-33.3%
20,O=C(Cc1ccc(-c2ccccc2)cc1)NC1CCOCC1,-12.5%
